According to PubChem BioAssay (EPA / NIEHS):
Several values for one entry are separate records, joined by “and”; a condition that tells them apart may be missing. Equal entries are not always repeated. Results filed as inconclusive are left out. Some structures have more than one record in an assay (separate samples or runs), and their calls can disagree. Activity calls are given as the source filed them. How the source made its calls: active means hit-call score of the fitted dose curve at least 0.9, where 1 is the maximum; inconclusive means response in the unintended direction; inactive means score below 0.9.

What was measured:
[1] = ATG_XTT_Cytotoxicity: Cytotoxicity Assessment in the Attagene TRANS-FACTORIAL HepG2 Assay (AID 2283584);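 on AC50: cells exposed to compound for 24 h before reading; active means loss of viability signal versus DMSO baseline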
How it was run: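 Cells: human HepG2, transiently transfected with MRTU reporter constructs. Exposure 24 h. Readout: XTT, cell number. Baseline/neg ctrl DMSO; loss-of-signal scored.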

[2] = TOX21_p53_BLA_p2_viability: Viability Assessment in the Tox21 HCT-116 p53 Agonism Beta-lactamase Assay, Phase 2 (AID 2283591);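 further: compound exposure lasted 16 h at 37 °C; actives lower the ATP signal meaning cytotoxicity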
How it was run: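 Cytotoxicity readout: CellTiter-Glo ATP luminescence, 30 min at room temperature, after the beta-lactamase read. Cells were HCT116 exposed 16 h at 37C to compounds pin-transferred at 217-fold dilution from DMSO stocks.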

[3] = molecular target: Cellular tumor antigen p53 (Homo sapiens) (UniProt P04637); assay: TOX21_p53_BLA_p2_ratio: Tox21 HCT-116 p53 Agonism Beta-lactamase Assay, Ratio, Phase 2 (AID 2283592)
Sequence of Cellular tumor antigen p53 (Homo sapiens) (P04637 whole entry, looked up): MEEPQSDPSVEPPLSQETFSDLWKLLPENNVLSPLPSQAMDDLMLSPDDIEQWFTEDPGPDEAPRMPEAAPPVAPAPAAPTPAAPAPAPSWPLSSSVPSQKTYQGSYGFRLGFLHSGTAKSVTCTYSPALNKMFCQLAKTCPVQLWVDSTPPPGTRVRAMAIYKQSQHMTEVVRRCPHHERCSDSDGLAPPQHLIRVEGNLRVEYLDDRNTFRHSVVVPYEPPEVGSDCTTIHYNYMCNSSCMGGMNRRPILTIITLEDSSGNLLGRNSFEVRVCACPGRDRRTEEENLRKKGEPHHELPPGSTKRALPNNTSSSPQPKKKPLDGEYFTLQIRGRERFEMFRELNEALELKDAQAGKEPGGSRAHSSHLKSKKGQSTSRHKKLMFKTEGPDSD
How it was run: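 Plated HCT116 p53-bla cells (4000/well) received compound after 5 h, then 16 h at 37C/5% CO2. CCF4-AM added, 2 h RT. Ratio of 460 to 530 nm emission taken as the p53 reporter signal.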

[4] = molecular target: Cellular tumor antigen p53 (Homo sapiens) (UniProt P04637); assay: TOX21_p53_BLA_p3_ratio: Tox21 HCT-116 p53 Agonism Beta-lactamase Assay, Ratio, Phase 3 (AID 2283596)
How it was run: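 Cells were seeded at 4000/well, rested 5 h at 37C, then dosed with DMSO compound solutions (217-fold dilution) for 16 h. CCF4-AM substrate was loaded for 2 h at room temperature, and the 460/530 nm emission ratio was fitted for gain of signal versus DMSO.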

[5] = TOX21_p53_BLA_p4_viability: Viability Assessment in the Tox21 HCT-116 p53 Agonism Beta-lactamase Assay, Phase 4 (AID 2283597);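 further: hits lower the luminescence signal meaning cytotoxicity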
How it was run: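 Readout: ATP luminescence (CellTiter-Glo), measured 30 min after reagent addition at RT. The reagent followed a 2 h CCF4-AM incubation, and the cells had been exposed to compound for 16 h at 37C.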

[6] = molecular target: Cellular tumor antigen p53 (Homo sapiens) (UniProt P04637); assay: TOX21_p53_BLA_p5_ratio: Tox21 HCT-116 p53 Agonism Beta-lactamase Assay, Ratio, Phase 5 (AID 2283599)
How it was run: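 Beta-lactamase reporter ratio (blue 460 nm over green 530 nm, 405 nm excitation) after 2 h CCF4-AM loading, in HCT-116 cells exposed 16 h at 37 C to compounds pinned at 217-fold dilution. Increases relative to DMSO baseline scored.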

[7] = TOX21_p53_BLA_p5_viability: Viability Assessment in the Tox21 HCT-116 p53 Agonism Beta-lactamase Assay, Phase 5 (AID 2283600)
How it was run: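 Workflow: seed 4000 cells per well, wait 5 h, add compounds (DMSO, 217-fold dilution), incubate 16 h, load CCF4-AM 2 h, add CellTiter-Glo, read luminescence after 30 min.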

[8] = molecular target: Cellular tumor antigen p53 (Homo sapiens) (UniProt P04637); assay: TOX21_p53_BLA_p4_ratio: Tox21 HCT-116 p53 Agonism Beta-lactamase Assay, Ratio, Phase 4 (AID 2283601)
How it was run: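 Signal is the blue/green (460nm/530nm) ratio of cleaved versus uncleaved CCF4-AM substrate, read after 2 h substrate loading. Cells were HCT116 carrying the p53-responsive beta-lactamase reporter, dosed 16 h at 37C, 5% CO2; CellTiter-Glo measured in parallel.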

[9] = Tanguay_ZF_120hpf_MORT_legacy: (Legacy) Oregon State University Tanguay Lab 120 Hour Post-fertilization zebrafish Assay for Mortality (AID 2283633);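 on AC50: fitted as increase in binary mortality versus DMSO negative control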
How it was run: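 5D WT zebrafish, chorion removed 4 hpf; 1 embryo/well from 6 hpf; static exposure to 120 hpf, 28C, dark, sealed. Final DMSO 0.64%. Readout: binary mortality, brightfield, 24 + 120 hpf; DMSO as negative control.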

[10] = Tanguay_ZF_120hpf_YSE_legacy: (Legacy) Oregon State University Tanguay Lab 120 Hour Post-fertilization zebrafish Assay for Yolk Sac Edema (AID 2283634);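 on AC50: actives raise the incidence of yolk sac edema above the DMSO baseline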
How it was run: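 Dechorionate (pronase, 4 hpf) → place one 6 hpf embryo per well → static compound exposure, sealed and foil-covered, 28C, to 120 hpf → record yolk sac edema as present or absent. Final DMSO 0.64%.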

[11] = Tanguay_ZF_120hpf_AXIS_legacy: (Legacy) Oregon State University Tanguay Lab 120 Hour Post-fertilization zebrafish Assay for Body Axis Malformation (AID 2283635);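 on AC50: potency for an increased fraction of larvae scored with body axis malformation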
How it was run: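 Chorion is removed with pronase at 4 hpf, then single 6 hpf embryos are dosed (final DMSO 0.64%) and held statically at 28C in sealed, foil-covered plates. At 120 hpf body axis malformation is recorded as present or absent.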

[12] = Tanguay_ZF_120hpf_SNOU_legacy: (Legacy) Oregon State University Tanguay Lab 120 Hour Post-fertilization zebrafish Assay for Snout Malformation (AID 2283637)
How it was run: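 Binary snout-malformation call at 120 hpf in wild-type 5D embryos, chorion removed by pronase, under static exposure from 6 hpf at 28C (0.64% DMSO). Embryos dying by 24 or 120 hpf excluded.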

[13] = Tanguay_ZF_120hpf_JAW_legacy: (Legacy) Oregon State University Tanguay Lab 120 Hour Post-fertilization zebrafish Assay for Jaw Malformation (AID 2283638);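 on AC50: active means more embryos with jaw malformation than DMSO controls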
How it was run: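 Steps: dechorionate 4 hpf embryos (pronase); plate 1/well at 6 hpf; add test chemical, 0.64% DMSO final; seal, cover, hold at 28C statically to 120 hpf; score jaw defect presence/absence microscopically. Dead embryos not scored.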

[14] = Tanguay_ZF_120hpf_OTIC_legacy: (Legacy) Oregon State University Tanguay Lab 120 Hour Post-fertilization zebrafish Assay for Otic Vesicle Malformation (AID 2283639)
How it was run: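 Brightfield scoring at 120 hpf, binary present/absent; DMSO negative control, 5uM trimethyltin chloride positive control. Static exposure at 28C, final DMSO 0.64% (vol/vol). Dead embryos not scored for malformation.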

[15] = Tanguay_ZF_120hpf_PE_legacy: (Legacy) Oregon State University Tanguay Lab 120 Hour Post-fertilization zebrafish Assay for Pericardial Edema (AID 2283640);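 on AC50: potency for increased incidence of pericardial edema versus DMSO baseline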
How it was run: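 Embryos from wild-type 5D adults were staged, then dosed in 0.64% DMSO. They were kept sealed in the dark at 28C until 120 hpf. Pericardial edema was then recorded as present or absent.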

[16] = Tanguay_ZF_120hpf_BRAI_legacy: (Legacy) Oregon State University Tanguay Lab 120 Hour Post-fertilization zebrafish Assay for Brain Malformation (AID 2283641)
How it was run: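 Wild-type 5D larvae, static waterborne exposure to 120 hpf, 28C, 0.64% v/v DMSO. Brightfield scoring of brain defects, binary; dead embryos excluded. Positive ctrl 5uM trimethyltin chloride.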

[17] = Tanguay_ZF_120hpf_SOMI_legacy: (Legacy) Oregon State University Tanguay Lab 120 Hour Post-fertilization zebrafish Assay for Somite Malformation (AID 2283647)
How it was run: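 Read-out: presence or absence of somite malformation in 120 hpf larvae, gain-of-signal relative to DMSO baseline. Embryos lacked chorion (pronase, 4 hpf) and were exposed statically from 6 hpf at 28C; dead larvae not scored.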

[18] = LTEA_HepaRG_LDH_cytotoxicity: Cytotoxicity Assessment in the Life Technologies and Expression Analysis (LTEA) Assay (AID 2283563)
How it was run: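 Cells were thawed and plated for 48 h. Medium was then replaced with serum-free induction medium. Chemicals (8 half-log points, maximum 100 uM, 0.5% DMSO) were added in duplicate for 48 h, after which spent medium was assayed for LDH.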

Measured: AC50

O=C(O)C(F)(F)C(F)(F)C(F)(F)C(F)(F)C(F)(F)C(F)(F)C(F)(F)F
not listed: [18]
inactive: all other assays above

Oc1cc(Cl)ccc1Oc1ccc(Cl)cc1Cl
inactive: [1] | [2] | [3] | [5] | [6] | [7] | [8] | [9] | [10] | [11] | [12] | [13] | [14] | [15] | [16] | [17]
active: [1] 66.3 µM and 51.2 µM and 39.8 µM | [2] 31.6 µM | [3] 73.1 µM | [4] 78.1 µM | [5] 41.3 µM | [6] 81.1 µM | [7] 48 µM | [8] 79 µM | [9] 26.5 µM

O=S1OCC2C(CO1)C1(Cl)C(Cl)=C(Cl)C2(Cl)C1(Cl)Cl (stereo not drawn)
active: [2] 46.1 µM and 81.5 µM | [3] 73.9 µM and 86.2 µM | [5] 70.9 µM and 85.8 µM | [6] 87.3 µM and 73.3 µM | [7] 75.3 µM and 70.2 µM | [8] 69.2 µM and 74.9 µM
not listed: [18]
inactive: all other assays above

CC1(C)C(C=C(Cl)Cl)C1C(=O)OC(C#N)c1ccc(F)c(Oc2ccccc2)c1 (stereo not drawn)
not listed: [4] | [14] | [17] | [18]
inactive: all other assays above

O=S(=O)(O)C(F)(F)C(F)(F)C(F)(F)C(F)(F)C(F)(F)C(F)(F)C(F)(F)C(F)(F)F
inactive: [1] | [2] | [3] | [4] | [6] | [7] | [8] | [9] | [10] | [11] | [12] | [13] | [14] | [15] | [16] | [17]
active: [1] 151 µM and 157 µM | [2] 46.1 µM | [5] 64.6 µM and 48.8 µM and 59.3 µM | [8] 82.4 µM and 82.8 µM | [9] 426 nM and 4.73 µM and 20.8 µM | [10] 19.8 µM and 7.26 µM and 41.3 µM | [11] 25 µM and 42.3 µM and 42.2 µM | [12] 25.1 µM and 33.2 µM | [13] 26.5 µM and 43.5 µM | [14] 47.5 µM | [15] 14.5 µM and 36.8 µM | [16] 34.2 µM | [17] 33.8 µM

COP(=O)(OC)OC=C(Cl)Cl
inactive: [18] | [9] | [10] | [11] | [12] | [14] | [15] | [16] | [17]

CC(C)(C)C(O)C(Oc1ccc(Cl)cc1)n1cncn1 (stereo not drawn)
inactive: [1] | [2] | [3] | [4] | [5] | [6] | [7] | [8] | [9] | [12] | [13] | [17]
active: [10] 40.2 µM and 31 µM and 43.9 µM | [11] 40.7 µM and 31.9 µM and 48.1 µM | [12] 33.7 µM and 47.3 µM | [13] 32 µM and 51.8 µM | [14] 46.2 µM and 33 µM and 45.3 µM | [15] 47.5 µM and 32.6 µM and 43.3 µM | [16] 49.8 µM and 33.6 µM and 48.3 µM | [17] 46 µM

Clc1ccccc1-c1nnc(-c2ccccc2Cl)nn1
inactive: [18] | [9] | [10] | [11] | [13] | [14] | [16]

Oc1ccc(Cl)cc1Cc1ccccc1
inactive: [1] | [3] | [4] | [7] | [8] | [10] | [11] | [12] | [13] | [14] | [15] | [16] | [17]
active: [2] 70.3 µM and 66.7 µM | [3] 85 µM and 57.2 µM | [5] 67.5 µM and 23.3 µM and 36.5 µM | [6] 79 µM and 86.7 µM | [7] 73.6 µM and 70.6 µM | [8] 86.5 µM and 41.3 µM | [9] 10.8 µM and 6.48 µM and 36 µM
